Source: PubChem BioAssay (EPA / NIEHS)
Calls of active or inactive are those of the source. How the source made its calls: active means hit-call score of the fitted dose curve at least 0.9, where 1 is the maximum; inactive means score below 0.9.

What was measured:
[1] = ATG_GRE_CIS: Attagene CIS-FACTORIAL HepG2 Assay for human Glucocorticoid Response Elements (GRE) (AID 2282947); conditions: HepG2 GRE cis-reporter, Attagene multiplex mRNA; actives raise or lower the signal
Method in brief: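 Multiplexed cis-reporter mRNA induction, HepG2, 24 h post-dose. RT-PCR, FAM-labelled, HpaI-digested amplicons by CE. Bidirectional fit vs DMSO.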

[2] = ATG_ISRE_CIS: Attagene CIS-FACTORIAL HepG2 Assay for human Interferon Regulatory Factor 1 (IRF1) binding to an Interferon-Stimulated Response Element (ISRE) (AID 2282948); conditions: HepG2 ISRE cis-reporter (Attagene), mRNA transcription readout; actives raise or lower the signal
Method in brief: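 Endogenous transcription factor activity read as reporter transcript abundance via RT-PCR and capillary electrophoresis. HepG2 cells transiently transfected, 24 h chemical exposure. Gain or loss fitted against DMSO baseline.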

[3] = ATG_M_32_CIS: Attagene CIS-FACTORIAL HepG2 Assay for M32 Transcription Factor (Internal Marker) (AID 2282949); conditions: HepG2 Attagene cis-factorial M32 reporter, mRNA; actives raise or lower the signal;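 further: background control marker of the multiplexed CIS panel rather than a real target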
Method in brief: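 Using DMSO as baseline, bidirectional curve fits were applied to reporter mRNA signals. These came from transiently transfected HepG2 cells exposed for 24 h, with RNA analysed by RT-PCR, FAM primer extension, HpaI digestion and CE.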

[4] = ATG_M_06_CIS: Attagene CIS-FACTORIAL HepG2 Assay for M06 Transcription Factor (Internal Marker) (AID 2282950); conditions: HepG2 Attagene CIS-FACTORIAL M06 internal marker reporter; actives raise or lower the signal
Method in brief: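 Steps: transfect HepG2 with multiplexed cis-element reporter constructs; dose chemical 24 h; extract RNA with DNase treatment; reverse-transcribe, PCR-amplify, 6-FAM label, HpaI digest; separate fragments by capillary electrophoresis. Activity fitted both directions versus DMSO.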

[5] = molecular target: Hypoxia-inducible factor 1-alpha (Homo sapiens) (UniProt Q16665); experiment: ATG_HIF1a_CIS: Attagene CIS-FACTORIAL HepG2 Assay for human Hypoxia Inducible Factor 1 (HIF1A) (AID 2282951); conditions: HepG2 Attagene cis-factorial HIF1a reporter transcription; actives raise or lower the signal
Method in brief: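 HepG2 cells transiently transfected with multiple cis-regulated reporter transcription units measure endogenous transcription factor activity. After 24 h exposure, reporter mRNA is quantified by RT-PCR with 6-FAM labelling, HpaI digestion and capillary electrophoresis. Bidirectional fitting against DMSO.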

[6] = molecular target: Hepatocyte nuclear factor 6 (Homo sapiens) (UniProt Q9UBC0); experiment: ATG_HNF6_CIS: Attagene CIS-FACTORIAL HepG2 Assay for human Hepatocyte Nuclear Factor 6 (HNF6) (AID 2282952); conditions: HepG2 Attagene cis-factorial HNF6 reporter transcription; actives raise or lower the signal
Method in brief: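 Twenty-four-hour chemical treatment of reporter-transfected HepG2 cells precedes RNA isolation, DNase-treated reverse transcription and PCR of reporter sequences. Labelled fragments are sized by capillary electrophoresis and fitted bidirectionally versus DMSO.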

[7] = molecular target: Heat shock factor protein 1 (Homo sapiens) (UniProt Q00613); experiment: ATG_HSE_CIS: Attagene CIS-FACTORIAL HepG2 Assay for human Heat Shock Transcription Factor 1 (HSE) (AID 2282953); conditions: HepG2 HSE cis-reporter, Attagene RNA transcription; actives raise or lower the signal
Method in brief: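 Cells were transfected with cis-element-driven reporter constructs, dosed for 24 h, then total RNA was reverse-transcribed and reporter cDNA amplified, FAM-labelled and digested with HpaI. Fragments were resolved by capillary electrophoresis; gain or loss was fitted against DMSO.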

[8] = ATG_MRE_CIS: Attagene CIS-FACTORIAL HepG2 Assay for human Metal Responsive Element (MRE) (AID 2282954); conditions: HepG2 MRE cis-reporter transcription, Attagene multiplex; actives raise or lower the signal
Method in brief: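 Multiplexed cis-reporter assay in human HepG2 liver cells, 24 h incubation with test chemical. Reporter transcripts measured by RT-PCR and capillary electrophoresis; values from bidirectional curve fitting versus DMSO.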

[9] = molecular target: Paired box protein Pax-6 (Homo sapiens) (UniProt P26367); experiment: ATG_Pax6_CIS: Attagene CIS-FACTORIAL HepG2 Assay for human Paired Box 6 (PAX6) (AID 2282956); conditions: HepG2 CIS-FACTORIAL PAX6 reporter transcription, RNA readout; actives raise or lower the signal
Method in brief: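 Read-out is reporter transcript level, measured by RT-PCR with fluorescent primer extension and capillary electrophoresis after 24 h dosing of transfected HepG2 cells. Activity in either direction fitted relative to DMSO control.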

[10] = ATG_PXRE_CIS: Attagene CIS-FACTORIAL HepG2 Assay for human Pregnane X Receptor Element (PXRE) (AID 2282957); conditions: HepG2 Attagene CIS-FACTORIAL PXRE reporter, mRNA; actives raise or lower the signal
Method in brief: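 Bidirectional activity, baselined to DMSO, derived from reporter mRNA fluorescence (RT-PCR plus capillary electrophoresis) in HepG2 cells bearing cis-promoter reporter units, 24 h exposure.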

[11] = ATG_PPRE_CIS: Attagene CIS-FACTORIAL HepG2 Assay for human Peroxisome Proliferator-activated Response Element (PPRE) (AID 2282958); conditions: HepG2 PPRE cis-element reporter, Attagene transcription factor profiling; actives raise or lower the signal
Method in brief: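 HepG2 cells are transiently transfected with multiplexed cis-promoter reporter units to report endogenous PPAR activity. After 24 h dosing, reporter mRNA is read by RT-PCR and capillary electrophoresis. Fitting is bidirectional against DMSO.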

[12] = ATG_RORE_CIS: Attagene CIS-FACTORIAL HepG2 Assay for human RAR-related Orphan Receptor Element (RORE) (AID 2282959); conditions: HepG2 Attagene cis-factorial RORE reporter, mRNA; actives raise or lower the signal
Method in brief: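 HepG2 cells carrying transiently transfected cis-regulated reporter units; RORE-driven reporter mRNA quantified 24 h post-dosing by RT-PCR, 6-FAM primer extension, HpaI digestion and capillary electrophoresis. Bidirectional fit versus DMSO.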

[13] = ATG_Sox_CIS: Attagene CIS-FACTORIAL HepG2 Assay for human SRY-box transcription factor (SOX) (AID 2282960); conditions: HepG2 Attagene cis-factorial SOX reporter, mRNA; actives raise or lower the signal
Method in brief: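 HepG2 cells transiently transfected with multiple cis-regulated reporter units, then dosed for 24 h. Reporter mRNA quantified by RT-PCR, fluorescent labelling, HpaI digestion and capillary electrophoresis; bidirectional fit versus DMSO.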

[14] = molecular target: Transcription factor Sp1 (Homo sapiens) (UniProt P08047); experiment: ATG_Sp1_CIS: Attagene CIS-FACTORIAL HepG2 Assay for human Specificity Protein 1 (Sp1) (AID 2282961); conditions: HepG2 Sp1 cis-reporter transcription, actives raise or lower the signal
Method in brief: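 HepG2 cells transiently transfected with multiplexed cis-regulated reporter constructs, chemical exposure 24 h. Reporter mRNA quantified by RT-PCR with capillary electrophoresis; bidirectional fit relative to DMSO.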

[15] = ATG_SREBP_CIS: Attagene CIS-FACTORIAL HepG2 Assay for human Sterol Regulatory Element Binding (SREBP) (AID 2282962); conditions: HepG2 Attagene cis-factorial SREBP reporter, mRNA; actives raise or lower the signal
Method in brief: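 Endogenous SREBP activity read as cis-element-driven reporter transcript in transiently transfected HepG2, 24 h post-dosing; quantified via RT-PCR plus capillary electrophoresis of fluorescent fragments. Gain or loss of signal fitted relative to DMSO baseline.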

[16] = molecular target: Signal transducer and activator of transcription 3 (Homo sapiens) (UniProt P40763); experiment: ATG_STAT3_CIS: Attagene CIS-FACTORIAL HepG2 Assay for human Signal Transducer and Activator of Transcription 3 (STAT3) (AID 2282963); conditions: HepG2, Attagene cis-factorial STAT3 reporter transcription; actives raise or lower the signal
Method in brief: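 Cis-factorial format: endogenous transcription factors in HepG2 drive transfected reporter units. After 24 h treatment, reporter RNA was reverse-transcribed, amplified, FAM-labelled and HpaI-digested before CE analysis; activity scored in both directions against DMSO.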

[17] = ATG_TA_CIS: Attagene CIS-FACTORIAL HepG2 Assay for human TA Basal Promoter (AID 2282964); conditions: HepG2 Attagene CIS-factorial TA basal promoter reporter; actives raise or lower the signal
Method in brief: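 Steps: transfect HepG2 with MRTUs; dose 24 h; isolate RNA, DNase-treat, reverse-transcribe; PCR and FAM-label reporter cDNA; digest with HpaI 2h at 37 C; run capillary electrophoresis. Activity fitted both directions against DMSO.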

[18] = ATG_TCF_b_cat_CIS: Attagene CIS-FACTORIAL HepG2 Assay for human T-Cell-Factor with beta-catenin (TCF/b-cat) (AID 2282965); conditions: HepG2 TCF/beta-catenin cis-reporter transcription, actives raise or lower the signal
Method in brief: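 Measured: reporter mRNA in HepG2 transiently transfected with cis-promoter reporter units, 24 h after chemical addition. Fitting was bidirectional, DMSO as negative control.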

[19] = ATG_TAL_CIS: Attagene CIS-FACTORIAL HepG2 Assay for human TAL Basal Promoter (AID 2282966); conditions: HepG2 Attagene cis-factorial TAL promoter reporter; actives raise or lower the signal;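 further: background control endpoint measuring basal TAL promoter reporter mRNA not a specific factor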
Method in brief: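 Human hepatoma HepG2 cells, transfected with promoter-regulated reporter units, were treated 24 h. Reporter transcript levels, measured through RT-PCR and capillary electrophoresis, were fitted for gain or loss relative to DMSO.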

[20] = ATG_PBREM_CIS: Attagene CIS-FACTORIAL HepG2 Assay for human Phenobarbital-responsive Enhancer Module (PBREM) (AID 2282955); conditions: HepG2 PBREM cis-reporter, Attagene multiplexed transcription; actives raise or lower the signal
Method in brief: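 HepG2 cells transiently transfected with multiple cis-regulated reporter units measure endogenous transcription factor activity; 24 h compound exposure. Reporter mRNA quantified by RT-PCR, fluorescent labelling, HpaI digestion and capillary electrophoresis; bidirectional fit versus DMSO.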

Measured: AC50

Sequence of Hepatocyte nuclear factor 6 (Homo sapiens) (Q9UBC0 whole entry, looked up, the tested form may be a part): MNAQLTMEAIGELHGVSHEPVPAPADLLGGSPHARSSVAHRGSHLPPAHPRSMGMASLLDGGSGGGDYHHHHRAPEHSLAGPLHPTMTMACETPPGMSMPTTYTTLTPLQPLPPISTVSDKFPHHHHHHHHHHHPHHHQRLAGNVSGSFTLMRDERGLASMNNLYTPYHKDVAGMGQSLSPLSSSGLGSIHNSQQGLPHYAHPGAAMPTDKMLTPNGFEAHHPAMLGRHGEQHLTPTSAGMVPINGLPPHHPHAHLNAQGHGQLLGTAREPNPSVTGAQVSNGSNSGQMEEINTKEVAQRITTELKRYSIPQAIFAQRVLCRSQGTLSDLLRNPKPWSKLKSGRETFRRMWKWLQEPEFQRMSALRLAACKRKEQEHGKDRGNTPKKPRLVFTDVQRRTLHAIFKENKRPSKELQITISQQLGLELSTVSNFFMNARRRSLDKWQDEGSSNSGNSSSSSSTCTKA
Sequence of Heat shock factor protein 1 (Homo sapiens) (Q00613 whole entry, looked up, the tested form may be a part): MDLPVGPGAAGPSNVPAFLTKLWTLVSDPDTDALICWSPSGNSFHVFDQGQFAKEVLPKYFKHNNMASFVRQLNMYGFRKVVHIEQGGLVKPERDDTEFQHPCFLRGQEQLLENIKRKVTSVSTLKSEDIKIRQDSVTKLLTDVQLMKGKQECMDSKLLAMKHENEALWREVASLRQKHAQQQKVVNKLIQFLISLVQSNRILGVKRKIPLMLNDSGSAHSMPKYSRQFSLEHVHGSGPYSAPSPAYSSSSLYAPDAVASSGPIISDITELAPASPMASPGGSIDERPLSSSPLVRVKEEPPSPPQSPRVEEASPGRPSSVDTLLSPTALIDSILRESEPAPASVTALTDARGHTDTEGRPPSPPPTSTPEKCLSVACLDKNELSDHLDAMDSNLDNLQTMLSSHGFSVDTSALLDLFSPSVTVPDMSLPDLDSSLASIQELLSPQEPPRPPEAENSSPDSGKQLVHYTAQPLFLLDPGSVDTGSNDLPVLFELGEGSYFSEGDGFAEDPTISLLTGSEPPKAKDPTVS
Sequence of Paired box protein Pax-6 (Homo sapiens) (P26367 whole entry, looked up): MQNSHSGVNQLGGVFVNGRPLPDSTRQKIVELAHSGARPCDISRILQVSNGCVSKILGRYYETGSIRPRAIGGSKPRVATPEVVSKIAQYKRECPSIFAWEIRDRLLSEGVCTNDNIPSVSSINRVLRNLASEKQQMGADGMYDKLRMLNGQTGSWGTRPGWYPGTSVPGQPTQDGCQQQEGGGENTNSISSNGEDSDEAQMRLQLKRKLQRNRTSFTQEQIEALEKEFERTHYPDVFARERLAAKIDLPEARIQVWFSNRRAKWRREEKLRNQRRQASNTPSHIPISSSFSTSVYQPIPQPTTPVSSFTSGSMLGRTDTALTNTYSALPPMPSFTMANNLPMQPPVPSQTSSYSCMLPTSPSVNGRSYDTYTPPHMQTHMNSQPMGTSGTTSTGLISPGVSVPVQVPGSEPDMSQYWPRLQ
Sequence of Signal transducer and activator of transcription 3 (Homo sapiens) (P40763 whole entry, looked up): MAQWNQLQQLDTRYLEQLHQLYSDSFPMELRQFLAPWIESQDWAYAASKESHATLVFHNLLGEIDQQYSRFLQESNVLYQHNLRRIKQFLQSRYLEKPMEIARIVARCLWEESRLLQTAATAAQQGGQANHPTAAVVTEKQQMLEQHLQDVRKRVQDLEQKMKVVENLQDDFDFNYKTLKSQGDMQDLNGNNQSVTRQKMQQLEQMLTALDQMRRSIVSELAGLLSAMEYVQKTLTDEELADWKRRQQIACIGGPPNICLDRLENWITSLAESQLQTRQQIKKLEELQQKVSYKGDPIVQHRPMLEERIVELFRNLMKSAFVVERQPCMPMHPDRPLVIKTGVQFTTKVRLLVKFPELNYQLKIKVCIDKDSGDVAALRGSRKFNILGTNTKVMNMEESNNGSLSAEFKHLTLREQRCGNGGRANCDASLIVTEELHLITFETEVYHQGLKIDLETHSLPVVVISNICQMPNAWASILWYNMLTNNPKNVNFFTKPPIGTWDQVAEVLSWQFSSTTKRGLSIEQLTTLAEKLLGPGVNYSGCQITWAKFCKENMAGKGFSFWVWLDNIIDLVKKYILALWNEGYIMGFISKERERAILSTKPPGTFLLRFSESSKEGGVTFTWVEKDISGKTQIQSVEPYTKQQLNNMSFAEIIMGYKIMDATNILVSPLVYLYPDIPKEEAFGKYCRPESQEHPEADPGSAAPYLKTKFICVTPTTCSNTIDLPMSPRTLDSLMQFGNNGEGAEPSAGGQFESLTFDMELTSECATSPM
Sequence of Transcription factor Sp1 (Homo sapiens) (P08047 whole entry, looked up): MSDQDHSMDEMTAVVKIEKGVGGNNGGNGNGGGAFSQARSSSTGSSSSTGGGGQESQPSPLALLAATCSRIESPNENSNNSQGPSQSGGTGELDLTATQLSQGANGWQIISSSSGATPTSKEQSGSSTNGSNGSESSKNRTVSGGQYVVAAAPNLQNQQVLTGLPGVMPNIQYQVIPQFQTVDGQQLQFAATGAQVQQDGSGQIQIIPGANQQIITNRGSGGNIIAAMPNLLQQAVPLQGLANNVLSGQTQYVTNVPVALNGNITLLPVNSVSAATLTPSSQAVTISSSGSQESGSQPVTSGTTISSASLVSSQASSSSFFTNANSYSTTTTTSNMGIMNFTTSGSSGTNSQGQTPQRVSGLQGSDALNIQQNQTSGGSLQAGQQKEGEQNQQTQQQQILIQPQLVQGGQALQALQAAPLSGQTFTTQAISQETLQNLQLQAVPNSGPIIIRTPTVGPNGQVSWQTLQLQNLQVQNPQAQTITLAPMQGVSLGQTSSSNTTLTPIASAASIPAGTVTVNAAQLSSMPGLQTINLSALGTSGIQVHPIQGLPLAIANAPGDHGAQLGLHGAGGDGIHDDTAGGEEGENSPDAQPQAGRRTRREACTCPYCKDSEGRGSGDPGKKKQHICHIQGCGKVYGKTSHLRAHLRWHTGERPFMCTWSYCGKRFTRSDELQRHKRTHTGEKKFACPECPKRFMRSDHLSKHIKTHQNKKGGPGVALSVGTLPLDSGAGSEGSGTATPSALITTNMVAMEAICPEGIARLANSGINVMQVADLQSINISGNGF
Sequence of Hypoxia-inducible factor 1-alpha (Homo sapiens) (Q16665 whole entry, looked up): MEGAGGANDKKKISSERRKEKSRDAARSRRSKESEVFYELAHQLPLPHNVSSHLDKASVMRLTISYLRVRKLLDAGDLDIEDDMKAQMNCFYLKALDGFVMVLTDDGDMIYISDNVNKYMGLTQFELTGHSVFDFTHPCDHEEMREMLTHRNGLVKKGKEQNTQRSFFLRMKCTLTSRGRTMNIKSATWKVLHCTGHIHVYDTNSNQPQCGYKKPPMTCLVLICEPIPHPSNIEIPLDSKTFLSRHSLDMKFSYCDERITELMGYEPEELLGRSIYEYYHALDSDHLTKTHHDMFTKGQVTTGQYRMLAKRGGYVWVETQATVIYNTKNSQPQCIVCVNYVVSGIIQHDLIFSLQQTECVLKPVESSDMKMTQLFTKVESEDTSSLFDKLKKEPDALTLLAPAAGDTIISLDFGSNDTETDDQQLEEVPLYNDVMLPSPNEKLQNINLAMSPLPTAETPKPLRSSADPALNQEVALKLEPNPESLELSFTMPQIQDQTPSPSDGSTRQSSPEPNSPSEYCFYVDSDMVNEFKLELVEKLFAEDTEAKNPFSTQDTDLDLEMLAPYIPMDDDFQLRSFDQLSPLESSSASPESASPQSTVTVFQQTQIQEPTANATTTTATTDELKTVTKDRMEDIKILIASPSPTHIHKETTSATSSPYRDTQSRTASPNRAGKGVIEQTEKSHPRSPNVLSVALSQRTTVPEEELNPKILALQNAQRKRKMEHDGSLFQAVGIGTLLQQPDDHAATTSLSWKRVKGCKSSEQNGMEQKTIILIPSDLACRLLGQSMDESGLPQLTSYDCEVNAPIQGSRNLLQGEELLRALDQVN

FC(F)C(F)(F)OCC(Cn1cncn1)c1ccc(Cl)cc1Cl (stereo not drawn)
active: [5] 75.4 µM | [7] 81.4 µM | [8] 69.3 µM | [9] 78.8 µM | [10] 6.25 µM | [11] 44.5 µM | [12] 50 µM | [15] 13.2 µM
not listed: [20]
inactive: all other assays above

CCCCN(CC)c1c([N+](=O)[O-])cc(C(F)(F)F)cc1[N+](=O)[O-]
active: [20] 14.9 µM | [10] 7.62 µM
not listed: [6]
inactive: all other assays above

CCOP(=S)(OCC)SCCSCC
active: [1] 15.4 µM | [20] 30.5 µM | [10] 13.7 µM | [15] 29.5 µM
not listed: [6]
inactive: all other assays above

CCOP(=S)(OCC)Oc1ccc([N+](=O)[O-])cc1
active: [8] 50 µM | [10] 9.68 µM | [11] 50 µM | [15] 89.1 µM
not listed: [6]
inactive: all other assays above

CCCCSP(=O)(SCCCC)SCCCC
inactive: [4] | [5] | [7] | [9] | [12] | [18]
active: [1] 50 µM | [2] 58.6 µM | [3] 77.9 µM | [8] 23.4 µM | [20] 50 µM | [10] 12.9 µM | [11] 11.7 µM | [13] 76.7 µM | [14] 50 µM | [15] 20.1 µM | [16] 50 µM | [17] 80.2 µM | [19] 13 µM

CCC(=NOC/C=C/Cl)C1=C(O)CC(C2CCOCC2)CC1=O (stereo not drawn)
inactive: all assays above

Nc1c(Cl)cc([N+](=O)[O-])cc1Cl
active: [1] 86.3 µM | [8] 64.6 µM | [10] 44.2 µM | [11] 34.4 µM | [16] 75.9 µM
inactive: all other assays above

CCc1cnc(C2=NC(C)(C(C)C)C(=O)N2)c(C(=O)O)c1 (stereo not drawn)
inactive: all assays above

Nc1nc(N)nc(NC2CC2)n1
not listed: [11] | [20]
inactive: all other assays above

CCCOCC(=Nc1ccc(Cl)cc1C(F)(F)F)n1ccnc1
active: [10] 3.63 µM | [11] 2.67 µM | [15] 7.5 µM
not listed: [6] | [12]
inactive: all other assays above

C[Si](Cn1cncn1)(c1ccc(F)cc1)c1ccc(F)cc1
inactive: [2] | [4] | [6] | [13] | [14] | [16] | [18] | [19]
active: [3] 35.4 µM | [5] 50 µM | [7] 85.6 µM | [8] 63.2 µM | [9] 67.8 µM | [10] 3.52 µM | [11] 43.1 µM | [12] 18.7 µM | [15] 13.9 µM | [17] 50 µM

CC(C1CC1)C(O)(Cn1cncn1)c1ccc(Cl)cc1 (stereo not drawn)
active: [10] 24.8 µM
not listed: [1] | [6] | [20]
inactive: all other assays above

CC1=NNC(=O)N(/N=C/c2cccnc2)C1
not listed: [1] | [6] | [20]
inactive: all other assays above
